PD-1 reverse act: activators reversing PD-1 mediated T-cell inhibition, primary screen, luminescence, primary human CD4 T cells, PD-L1 beads | CellTiter-Glo 96 h | activation, % (no concentration beside the values) | 29,000 tested, under 10 active; call rule not given here;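 also: 0% = median vehicle wells and 100% = positive control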
STK33 kin inh: STK33 kinase inhibitors, primary screen, biochemical, luminescence, ADP-Glo, MBP substrate; 27,000 tested, 0.44% active; inhibition, % at 12.5 µM; Serine/threonine-protein kinase 33 (Homo sapiens), Q9BYT3; in the data active = inhibition above about 20%; inconclusive = no clear call, values can overlap the other calls
Target sequence (Q9BYT3 whole entry, looked up): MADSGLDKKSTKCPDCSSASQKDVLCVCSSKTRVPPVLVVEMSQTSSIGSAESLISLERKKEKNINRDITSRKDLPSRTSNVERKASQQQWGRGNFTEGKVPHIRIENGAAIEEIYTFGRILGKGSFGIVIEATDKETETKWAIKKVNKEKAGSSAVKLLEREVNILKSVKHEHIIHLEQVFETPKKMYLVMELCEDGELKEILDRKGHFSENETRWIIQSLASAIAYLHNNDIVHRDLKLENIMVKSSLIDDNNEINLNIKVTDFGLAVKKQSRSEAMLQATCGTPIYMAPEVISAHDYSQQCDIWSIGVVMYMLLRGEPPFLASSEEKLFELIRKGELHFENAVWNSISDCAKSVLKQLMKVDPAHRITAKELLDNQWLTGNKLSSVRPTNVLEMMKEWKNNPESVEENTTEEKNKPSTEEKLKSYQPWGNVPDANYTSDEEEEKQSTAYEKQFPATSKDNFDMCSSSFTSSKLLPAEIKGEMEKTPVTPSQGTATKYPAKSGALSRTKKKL
NOMO-1 viab: NOMO-1 AML cell viability reduction, primary screen, STK33 inhibitor project, CellTiter-Glo luminescence | AID 2330, 2010 | NOMO-1 AML viability, 72 h | 37,000 tested, 7.5% active | inhibition, % (test concentration not listed); in the data active = inhibition above about 80%; inconclusive = no clear call, values can overlap the other calls
Starred values were filed as active, the others as inactive; ? = inconclusive; nt = no result shown. Shown is part of a subset that was picked to be rich in hits.

SMILES | PD-1 reverse act | STK33 kin inh | NOMO-1 viab
O=C(NC1CCN(C(=O)c2ccc(Cl)cc2Cl)CC1)c1ccccc1 | 2 | -2 | 18
Cc1ccc(S(=O)(=O)N(C)C[C@H]2Oc3ccc(NC(=O)CCC(F)(F)F)cc3CC(=O)N([C@@H](C)CO)C[C@H]2C)cc1 | -1 | -3 | 2
C[C@H](CO)N1C[C@H](C)[C@H](CN(C)C(=O)Nc2ccc(C(F)(F)F)cc2)Oc2c(NC(=O)c3ccc(-c4nccs4)cc3)cccc2C1=O | -7 | nt | 93*
C[C@H]1CN([C@@H](C)CO)C(=O)c2cccc(NC(=O)Nc3ccc(C(F)(F)F)cc3)c2O[C@H]1CN(C)Cc1ccc(-c2ccccc2)cc1 | -4 | nt | 52
COC(=O)/C=C/c1ccc(OC)c(/C=C/C(C)(C)O)c1 | 0 | -2 | 21
N#CC1=C(N)OC(C2CC2)=C(C#N)C1c1ccccc1Cl (stereo unspecified) | -6 | 1 | 57
Cc1ccc2oc(C(=O)Nc3sc4c(c3C(=O)NC3CCS(=O)(=O)C3)CCC4)c(C)c2c1 (stereo unspecified) | -11 | 4 | 106*
Cc1cccc(NC(=O)CSc2nc3sc4c(c3c(=O)[nH]2)CCCC4)c1 | nt | 0 | -1
C[C@H](CO)N1C[C@H](C)[C@H](CN(C)S(=O)(=O)c2ccc(Cl)cc2)Oc2ccc(NC(=O)Nc3ccc(C(F)(F)F)cc3)cc2C1=O | 0 | 1 | 63
C[C@@H]1CN([C@H](C)CO)C(=O)c2cccc(NC(=O)Nc3ccc4c(c3)OCO4)c2O[C@@H]1CN(C)Cc1ccc(C(F)(F)F)cc1 | 0 | nt | 44
COc1ccc(S(=O)(=O)Nc2ccc(Br)c3cccnc23)c([N+](=O)[O-])c1 | -9 | -2 | 128*
COc1ccc(CN(C)C[C@@H]2Oc3ccc(NS(=O)(=O)c4ccc(OC)cc4)cc3C(=O)N([C@H](C)CO)C[C@@H]2C)cc1 | 2 | nt | 8
Cc1oc2c(c1C(=O)NCCCn1ccnc1)C(=O)c1ccccc1C2=O | -5 | nt | 141*
CCc1cccc(C)c1NC(=O)COc1ccc(NC(C)=O)cc1 | -1 | -8 | -3
CCCOc1ccc(C2C3=C(CCCC3=O)OC3=C2C(=O)CCC3)cc1OCC | 0 | nt | 38
C[C@H](CO)N1C[C@H](C)[C@@H](CN(C)Cc2ccc(C(=O)Nc3ccccc3N)cc2)Oc2c(NC(=O)c3cnccn3)cccc2C1=O | -2 | nt | 118*
CC(=O)c1cccc(NC(=O)NCc2cnn(C)c2)c1 | 1 | -2 | -8
CN1C(N)=NC(=O)/C1=C/c1cccnc1 | 0 | nt | 34
Oc1cc(C2CCCCC2)cc(C2CCCCC2)c1 | -7 | nt | 137*
NC(=O)c1ccccc1NC(=O)COc1cc(Cl)c(Cl)cc1Cl | -1 | 6 | 23
Cc1cc(C)c2nc(-c3ccccn3)cc(C(=O)NCCc3ccc(S(N)(=O)=O)cc3)c2c1 | -1 | 6 | 27
C=C(CO)C(=O)O[C@H]1C[C@H]2C(=C)C[C@H](OC(=O)C(=C)CO)[C@H]3C(=C)C(=O)O[C@@H]3[C@H]2C1=C | 3 | 1 | 117*
C[C@@H]1CN([C@H](C)CO)C(=O)c2cccc(NC(=O)Nc3ccc(F)cc3)c2O[C@@H]1CN(C)Cc1ccc2c(c1)OCO2 | 1 | nt | 9
C[C@@H]1CN([C@H](C)CO)C(=O)c2cccc(NC(=O)Nc3ccc(C(F)(F)F)cc3)c2O[C@H]1CN(C)CC1CCCCC1 | -8 | nt | ?
COC(=O)c1cc(NC(=O)CSc2nc(Nc3ccccc3)nc(N3CCOCC3)n2)ccc1Cl | -6 | 3 | 117*
SMILES | PD-1 reverse act | STK33 kin inh | NOMO-1 viab
COc1ccc(Cl)cc1N(CC(=O)Nc1cc(Cl)cc(Cl)c1)S(C)(=O)=O | 4 | 0 | 42
Cc1cc(C)c(NC(=O)CN(C)S(=O)(=O)c2ccc(Br)cc2)c(C)c1 | -3 | 0 | 50
C[C@H]1CN([C@@H](C)CO)C(=O)c2cccc(NC(=O)c3nc4ccccc4s3)c2O[C@H]1CN(C)C(=O)Nc1ccc(C(F)(F)F)cc1 | -5 | nt | 110*
CCOc1c(Cl)cc(CNCc2ccccn2)cc1OC | nt | -1 | 13
COC(=O)c1cc(N2C(=O)C3C4C=CC(C)(O4)C3C2=O)ccc1Cl (stereo unspecified) | -47 | 2 | 113*
CC(C)=CCc1c(-c2ccc(O)cc2O)oc2c(CC=C(C)C)c(O)cc(O)c2c1=O | 1 | -2 | 24
Cc1cc(Cl)ccc1NC(=O)CN(c1ccc(Cl)cc1)S(C)(=O)=O | nt | 0 | nt
CCC(C)/C=C(C)/C=C/C1=CC2=C(Cl)C(=O)C(C)(OC(C)=O)C(=O)C2=CN1CCCC(=O)O (stereo unspecified) | 0 | -1 | 101*
COc1cccc(NC2=C(C#N)C(=O)NC(c3cccc(OC)c3O)S2)c1 (stereo unspecified) | 1 | nt | 11
C[C@H]1CN([C@@H](C)CO)C(=O)Cc2cc(NC(=O)Nc3ccccc3)ccc2O[C@@H]1CN(C)CC1CCCCC1 | 4 | 3 | 101*
O=C(CSc1nc2ccccc2c(=O)n1CC1CCCO1)c1ccc(Br)cc1 (stereo unspecified) | nt | 2 | 14
C[C@@H]1CN([C@@H](C)CO)C(=O)c2cc(NC(=O)Nc3ccc(C(F)(F)F)cc3)ccc2O[C@H]1CN(C)Cc1ccc(Cl)c(Cl)c1 | -4 | 4 | 115*
C/C=C1\C(O[C@@H]2O[C@H](CO)[C@@H](O)[C@H](O)[C@H]2O)OC=C(C(=O)OC)C1CC(=O)OCC(O)c1ccc(O)c(O)c1 (stereo partly specified) | 1 | -6 | 16
O=C1O[C@@H](c2ccccc2)[C@@H](c2ccccc2)N2[C@@H](c3ccc(OCCO)cc3)[C@]3(C(=O)Nc4ccccc43)[C@@H](C(=O)N3CCCCCCC3)[C@H]12 | nt | 15 | nt
COc1ccc(C)cc1S(=O)(=O)N1CCC(C(=O)Nc2cccc(SC)c2)CC1 | nt | -5 | 29
COc1ccc(-c2coc3cc(O[C@@H]4O[C@H](CO)[C@@H](O)[C@H](O)[C@H]4O)cc(O)c3c2=O)cc1 | 1 | -1 | 11
Cc1n[nH]c(C)c1C(=O)CC1(O)C(=O)Nc2ccc(Br)cc21 (stereo unspecified) | nt | -2 | nt
COc1ccc(OC)c(NC(=O)c2ccc(CSc3ncnc4nc[nH]c34)cc2)c1 | 1 | nt | 42
C=C(C)C(=O)O[C@H]1C[C@@]2(C)O[C@@H]2[C@H]2O[C@H]2C(=C)[C@@H](O)[C@H]2OC(=O)C(=C)[C@@H]21 | nt | -10 | nt
CCCC(O)c1c(O)cccc1C1(O)CC(=O)C/C1=C\C(O)CC(=O)O (stereo unspecified) | -15 | -4 | 121*
COc1c(OC)c(O)c2c(=O)cc(-c3ccc(O)cc3)oc2c1OC | -2 | 29* | 115*
CCOC(=O)c1cc(-c2ccc(Cl)cc2)[nH]c(=O)c1C#N | 0 | nt | -13
O=C1C=C(NC2CCCC2)CC(c2ccccc2)C1 (stereo unspecified) | 0 | nt | 111*

From PubChem BioAssay
